Data as given in PubChem BioAssay (Tox21).
Where “and” joins values, the source holds several entries; their conditions need not be identical. Equal values may be shown once. Inconclusive results are not listed. Calls of active or inactive are those of the source. Unless noted, the call rests on the fitted dose curve.

What was measured:
[1] = qHTS assay to identify small molecule antagonists of the sonic hedgehog signaling (Shh) pathway (AID 1259369); further: nearly all actives have a fitted effect of over 45% in size; further: potency means the concentration at half of the fitted maximal effect
Outline: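 NIH/3T3 stable Gli1-Luc clone, 2,000 cells/well, 4hr settle; cpd + conditioned medium 24hr; Luc reagent 30min RT; luminescence.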

[2] = qHTS assay to identify small molecule agonists of the androgen receptor (AR) signaling pathway in the presence of an antagonist - cell viability counter screen (AID 1259379; active means well fitted curve in the direction sought with a large enough effect in the repeat runs; an effect the other way counts as inactive or inconclusive; further: nearly all actives have a fitted effect of over 25% in size; further: potency means the concentration at half of the fitted maximal effect)
Outline: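 MDA-kb2 viability measured by CellTiter-Fluor fluorescence in the same wells as the luciferase signal; nilutamide 3.0uM final; 15-point compound titration; 16 hr at 37C.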

[3] = qHTS assay to identify small molecule agonists of the estrogen receptor beta (ER-beta) signaling pathway - cell viability counter screen (AID 1259380; active means well fitted curve in the direction sought with a large enough effect in the repeat runs; an effect the other way counts as inactive or inconclusive; further: nearly all actives have a fitted effect of over 30% in size; further: potency means the concentration at half of the fitted maximal effect)
Outline: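 Measured: luminescence from CellTiter-Glo after 30 min at room temperature, added to wells already read for the LiveBLAzer FRET reporter (2 hr substrate); ER-beta-UAS-bla HEK293T cells had 16 hr compound treatment at 37C, 5% CO2.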

[4] = target: Estrogen receptor (Homo sapiens) (UniProt P03372); assay: qHTS assay to identify small molecule agonists of the estrogen receptor alpha (ER-alpha) signaling pathway in the presence of an antagonist (AID 1259383); further: top concentration of the series differs between compounds; nearly all actives have a fitted effect of over 15% in size
Estrogen receptor (Homo sapiens), sequence (P03372 whole entry, looked up): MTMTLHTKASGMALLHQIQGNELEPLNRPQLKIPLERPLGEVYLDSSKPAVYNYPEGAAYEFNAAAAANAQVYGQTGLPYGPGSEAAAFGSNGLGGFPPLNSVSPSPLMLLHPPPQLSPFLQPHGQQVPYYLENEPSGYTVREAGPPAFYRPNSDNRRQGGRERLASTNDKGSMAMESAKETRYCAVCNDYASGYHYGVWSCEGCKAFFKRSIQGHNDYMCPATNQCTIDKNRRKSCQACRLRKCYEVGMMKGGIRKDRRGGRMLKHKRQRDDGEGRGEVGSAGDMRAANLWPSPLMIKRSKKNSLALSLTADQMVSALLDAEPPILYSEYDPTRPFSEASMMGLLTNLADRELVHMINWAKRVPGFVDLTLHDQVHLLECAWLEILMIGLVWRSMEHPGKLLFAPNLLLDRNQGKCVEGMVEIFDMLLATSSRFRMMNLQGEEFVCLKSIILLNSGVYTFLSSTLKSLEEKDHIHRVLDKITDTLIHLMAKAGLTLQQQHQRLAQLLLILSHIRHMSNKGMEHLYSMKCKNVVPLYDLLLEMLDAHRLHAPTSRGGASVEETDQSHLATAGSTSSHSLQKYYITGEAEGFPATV
Outline: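 Quantitative HTS confirmation: compounds titrated at 15 concentrations onto estrogen-deprived VM7Luc4E2 cells carrying a four-ERE luciferase construct, with ICI-182,780 present at 10.0nM final. Signal is luminescence after 22hr exposure.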

[5] = qHTS assay to identify small molecule agonists or antagonists of the thyroid stimulating hormone receptor (TSHR) signaling pathway - wild type cell line counter screen (AID 1259384)
Outline: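 Wild-type Hek293 cells, 800/well, 18 h at 37C, then compound with Ro20-1724 for 30 min RT. cAMP by HTRF (cAMP-d2/anti-cAMP cryptate), 1 h RT, fluorescence read. 15 concentrations, triplicates.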

[6] = qHTS assay to identify small molecule antagonists of the estrogen receptor beta (ER-beta) signaling pathway - cell viability counter screen (AID 1259382; active means well fitted curve in the direction sought with a large enough effect in the repeat runs; an effect the other way counts as inactive or inconclusive; further: nearly all actives have a fitted effect of over 55% in size; further: potency means the concentration at half of the fitted maximal effect)
Outline: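 Readout: luminescence, CellTiter-Glo, same wells as bla assay. System: ER-beta-UAS-bla GripTite HEK293T, 2% charcoal-stripped FBS. Exposure: compounds plus 1nM 17-beta-estradiol, 16 hr, 37C.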

[7] = target: Thyrotropin receptor (Homo sapiens) (UniProt P16473); assay: qHTS assay to identify small molecule antagonists of the thyroid stimulating hormone receptor (TSHR) signaling pathway (AID 1259385); further: nearly all actives have a fitted effect of over 20% in size; further: potency means the concentration at half of the fitted maximal effect
Thyrotropin receptor (Homo sapiens), sequence (P16473 whole entry, looked up): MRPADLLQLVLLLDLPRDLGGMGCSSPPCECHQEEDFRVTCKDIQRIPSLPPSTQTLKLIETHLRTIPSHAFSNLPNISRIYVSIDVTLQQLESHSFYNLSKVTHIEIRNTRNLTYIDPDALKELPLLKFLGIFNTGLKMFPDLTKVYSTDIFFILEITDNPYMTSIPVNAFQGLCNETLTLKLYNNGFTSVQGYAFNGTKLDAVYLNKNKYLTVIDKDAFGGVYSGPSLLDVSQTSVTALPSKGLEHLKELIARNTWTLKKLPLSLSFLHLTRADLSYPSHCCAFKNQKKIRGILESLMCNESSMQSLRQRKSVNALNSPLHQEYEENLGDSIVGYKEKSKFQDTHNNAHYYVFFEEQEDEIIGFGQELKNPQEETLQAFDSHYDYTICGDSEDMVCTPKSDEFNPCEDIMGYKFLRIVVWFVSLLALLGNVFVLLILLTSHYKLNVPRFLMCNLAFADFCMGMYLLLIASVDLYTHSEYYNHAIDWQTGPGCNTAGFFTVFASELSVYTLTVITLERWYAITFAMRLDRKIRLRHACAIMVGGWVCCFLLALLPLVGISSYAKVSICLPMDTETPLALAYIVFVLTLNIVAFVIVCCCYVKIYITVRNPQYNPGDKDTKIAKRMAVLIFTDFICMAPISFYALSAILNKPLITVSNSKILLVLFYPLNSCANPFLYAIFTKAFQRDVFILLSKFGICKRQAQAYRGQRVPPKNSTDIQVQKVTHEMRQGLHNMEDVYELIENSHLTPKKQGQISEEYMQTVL
Outline: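 TSHR-HEK293 cells (800/well) plated 18 h, then compounds with Ro20-1724 and TSH at 1.5 ng/mL final, 30 min at room temperature. cAMP quantified by HTRF (cAMP-d2/anti-cAMP-cryptate, 1 h); 15 concentrations in triplicate.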

[8] = target: Estrogen receptor beta (Homo sapiens) (UniProt Q92731); assay: qHTS assay to identify small molecule antagonists of the estrogen receptor beta (ER-beta) signaling pathway (AID 1259378; active means well fitted inhibition curve with a large enough effect in the signal ratio in the repeat runs, not every such curve was filed as active; the % refers to the signal ratio; further: potency means the concentration at half of the fitted maximal effect)
Estrogen receptor beta (Homo sapiens), sequence (Q92731 whole entry, looked up): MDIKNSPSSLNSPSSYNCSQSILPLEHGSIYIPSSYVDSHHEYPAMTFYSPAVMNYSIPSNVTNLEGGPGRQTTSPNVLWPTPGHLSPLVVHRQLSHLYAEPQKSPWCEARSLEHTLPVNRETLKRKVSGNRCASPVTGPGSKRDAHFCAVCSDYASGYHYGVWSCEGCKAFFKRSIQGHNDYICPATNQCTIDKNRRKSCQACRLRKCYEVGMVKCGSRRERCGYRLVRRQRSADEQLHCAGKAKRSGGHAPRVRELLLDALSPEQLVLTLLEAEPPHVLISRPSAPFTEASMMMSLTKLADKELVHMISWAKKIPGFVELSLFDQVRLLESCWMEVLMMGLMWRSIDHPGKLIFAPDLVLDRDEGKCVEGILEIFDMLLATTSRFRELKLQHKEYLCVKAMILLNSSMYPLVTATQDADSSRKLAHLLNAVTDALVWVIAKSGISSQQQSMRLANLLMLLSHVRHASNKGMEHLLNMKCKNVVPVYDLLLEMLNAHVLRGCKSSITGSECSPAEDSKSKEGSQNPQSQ
Outline: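 ER-beta-UAS-bla HEK293T cells in 2% charcoal-stripped FBS medium treated with compound plus 1nM final 17-beta-estradiol for 16 hr at 37C. Beta-lactamase reporter read by FRET substrate fluorescence after 2 hours at room temperature.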

[9] = target: Androgen receptor (Homo sapiens) (UniProt P10275); assay: qHTS assay to identify small molecule agonists of the androgen receptor (AR) signaling pathway in the presence of an antagonist (AID 1259381); further: nearly all actives have a fitted effect of over 15% in size
Androgen receptor (Homo sapiens), sequence (P10275 whole entry, looked up): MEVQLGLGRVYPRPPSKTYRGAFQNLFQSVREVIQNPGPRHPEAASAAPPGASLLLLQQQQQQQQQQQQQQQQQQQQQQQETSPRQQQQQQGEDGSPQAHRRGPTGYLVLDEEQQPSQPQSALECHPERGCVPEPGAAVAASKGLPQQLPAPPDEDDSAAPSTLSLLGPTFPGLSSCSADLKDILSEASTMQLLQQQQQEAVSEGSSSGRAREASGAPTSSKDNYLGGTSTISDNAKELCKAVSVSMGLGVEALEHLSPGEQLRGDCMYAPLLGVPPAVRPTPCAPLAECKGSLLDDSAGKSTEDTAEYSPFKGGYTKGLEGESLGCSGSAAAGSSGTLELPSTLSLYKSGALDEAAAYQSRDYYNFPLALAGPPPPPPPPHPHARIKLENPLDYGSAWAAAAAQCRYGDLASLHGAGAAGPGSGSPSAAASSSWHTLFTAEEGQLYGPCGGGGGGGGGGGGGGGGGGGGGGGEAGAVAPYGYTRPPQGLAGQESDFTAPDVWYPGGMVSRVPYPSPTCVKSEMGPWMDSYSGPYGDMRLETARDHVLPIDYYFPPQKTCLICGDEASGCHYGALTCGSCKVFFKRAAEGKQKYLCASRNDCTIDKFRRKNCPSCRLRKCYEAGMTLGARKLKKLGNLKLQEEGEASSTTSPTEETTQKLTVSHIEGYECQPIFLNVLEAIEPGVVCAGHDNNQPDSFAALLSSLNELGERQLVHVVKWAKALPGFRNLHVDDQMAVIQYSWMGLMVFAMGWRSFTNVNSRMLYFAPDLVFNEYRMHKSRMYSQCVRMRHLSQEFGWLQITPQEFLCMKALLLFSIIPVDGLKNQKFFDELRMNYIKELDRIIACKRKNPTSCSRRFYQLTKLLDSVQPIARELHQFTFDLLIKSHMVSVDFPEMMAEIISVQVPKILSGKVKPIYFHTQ
Outline: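 Luminescent ONE-Glo read, 30min at room temperature, follows 16hr compound exposure (15 concentrations) of MDA-kb2 cells at 37C, 0% CO2, with nilutamide added at 3.0uM final.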

Measured: Potency

COC(=O)c1nc(Cl)c(Cl)nc1N
inactive: [4] | [5]
active: [1] 0.75 µM | [2] 29.8 µM | [3] 29.8 µM

CC(CO)CO
inactive: [1] | [2] | [3] | [6] | [4] | [5]

Oc1ccc(Cl)c2cccnc12
active: [1] 0.596 µM
inactive: [2] | [6] | [4] | [5] | [7]

O=[N+]([O-])c1ccc(Nc2ccc(Nc3ccccc3)c(S(=O)(=O)O)c2)c([N+](=O)[O-])c1
inactive: [1] | [3]

CCCCCCCCC(CCCCCC)C(=O)O (configuration not stated)
inactive: [1] | [2] | [7]
active: [3] 8.63 µM

O=C1c2ccccc2C(=O)C1c1nc2ccccc2c(Br)c1O
inactive: [1] | [8] | [3] | [5]

O=c1cc(-c2ccccc2)oc2cc(O)cc(O)c12
active: [1] 61.1 µM | [2] 48.6 µM
inactive: [6] | [5] | [7]

C=COCC(C)C
inactive: [1] | [2] | [3] | [6] | [4] | [5]

CC(C)COCC(CN(Cc1ccccc1)c1ccccc1)N1CCCC1 (configuration not stated)
active: [1] 26.6 µM | [2] 26.6 µM | [3] 29.8 µM
inactive: [4]

CC(=O)Oc1ccc([N+](=O)[O-])cc1CCl
inactive: [1] | [3] | [6] | [4] | [5]
active: [2] 30.6 µM

Cc1ccco1
inactive: [1] | [2] | [3] | [6] | [4] | [5] | [7]

C[C@@H]1CC(=O)NN=C1c1ccc(NN=C(C#N)C#N)cc1
active: [1] 13.3 µM | [2] 23.7 µM and 13.3 µM
inactive: [3] | [6] | [4] | [5] | [7]

Oc1cccc(Nc2ccccc2)c1
inactive: [1] | [2] | [3] | [5] | [7]

CCOC(=O)c1ccc(O)c(O)c1
active: [1] 29.8 µM
inactive: [2] | [3] | [6] | [4] | [5]

CC1=Nc2ccc3ccccc3c2C1(C)C
inactive: [2] | [4] | [5] | [7]
active: [1] 30.6 µM

CCOc1ccccc1O[C@H](c1ccccc1)[C@H]1CNCCO1
inactive: [1] | [2] | [3] | [6] | [4] | [5] | [7]

N#CCc1ccc(Cl)cc1Cl
inactive: [1] | [2] | [3] | [6] | [4] | [5] | [7]

Cc1ccc(OC(=O)c2ccccc2O)cc1
inactive: [1] | [2] | [3] | [6]

CCCCC(CC)COP(=O)(O)O (configuration not stated)
inactive: [1] | [2] | [6] | [4]

CCCCCCCCCCCCCCN(CCO)CCO
active: [1] 19.3 µM | [2] 61.1 µM | [3] 54.5 µM | [6] 48.6 µM

C[C@]1(Cn2ccnn2)[C@H](C(=O)O)N2C(=O)C[C@H]2S1(=O)=O
inactive: [1] | [2] | [4] | [5] | [7]

COc1cc(Nc2c(C#N)cnc3cc(OCCCN4CCN(C)CC4)c(OC)cc23)c(Cl)cc1Cl
active: [1] 13.3 µM | [2] 29.8 µM | [3] 33.5 µM | [7] 13.3 µM
inactive: [6] | [5]

CCC(C)COC(C)=O (configuration not stated)
inactive: [1] | [2] | [3] | [6] | [4] | [5]

CCOC(=O)/C=C/C(=O)OCC
inactive: [1] | [2] | [6] | [4] | [5]

N#CCCN(CCO)CCO
inactive: [1] | [2] | [3] | [6] | [4] | [5] | [7]

CCOC(=O)c1ccc(I)cc1
inactive: [1] | [2] | [3] | [6] | [4] | [5] | [7]

CNC(=O)c1cnn(-c2nc(N)c3ncn([C@@H]4O[C@H](CO)[C@@H](O)[C@H]4O)c3n2)c1
inactive: [1] | [2] | [3] | [6] | [4] | [7]

C[C@@]12CCC[C@H]1[C@@H]1CC[C@H]3C[C@@H](O)CC[C@]3(C)[C@H]1CC2
active: [1] 23.7 µM
inactive: [2] | [3] | [6] | [7]

O=C(/C=C/c1ccc(O)c(O)c1)O[C@@H]1C[C@@](OC(=O)/C=C/c2ccc(O)c(O)c2)(C(=O)O)C[C@@H](O)[C@@H]1O
inactive: [1] | [2] | [3] | [6] | [4] | [7]

COc1ccccc1NC(=O)c1cc2ccccc2cc1O
inactive: [4] | [5]
active: [1] 27.3 µM | [8] 17.2 µM | [3] 54.5 µM

C(=C\c1ccccc1)/c1ccccc1
inactive: [1] | [2] | [3] | [6] | [4] | [5] | [7]

CC(C)c1nc(CN(C)C(=O)N[C@H](C(=O)N[C@@H](Cc2ccccc2)C[C@H](O)[C@H](Cc2ccccc2)NC(=O)OCc2cncs2)C(C)C)cs1
active: [3] 15 µM | [6] 21.1 µM
inactive: [1] | [2] | [4] | [5] | [7]

O=c1c(O)c(-c2ccc(O)cc2)oc2cc(O)cc(O)c12
active: [1] 21.6 µM and 26 µM
inactive: [2] | [6] | [5] | [7]

C=CCc1ccccc1OCC(O)CNC(C)C (configuration not stated)
inactive: [1] | [2] | [6] | [5] | [7]

NC(=O)c1ccncc1
inactive: [1] | [2] | [3] | [9] | [6] | [5] | [7]

O=C1c2ccccc2C(=O)c2c(O)c(O)cc(O)c21
active: [2] 30.6 µM
inactive: [1] | [3] | [9] | [4] | [5] | [7]

Cc1cc(O)c(C)c(C)c1O
inactive: [1] | [2] | [3] | [9] | [6] | [4]

NC1[C@H]2CN(c3nc4c(cc3F)c(=O)c(C(=O)O)cn4-c3ccc(F)cc3F)C[C@@H]12 (some centres not stated)
inactive: [2] | [3] | [6] | [4] | [5]
active: [1] 29.8 µM
